BAZ2B block: qHTS Assay for Inhibitors of BAZ2B | Bromodomain adjacent to zinc finger domain protein 2B (Homo sapiens), Q9UIF8 | AlphaScreen BAZ2B-H3K14Ac peptide displacement | Potency, µM (series often up to 114 µM), inactives show top-dose activity change, negative = inhibition, hits mostly inhibitors | actives 4.4% (n = 360,000); further: on the % scale 0 is the no-effect control and ±100 the full control effect; nearly all actives have a fitted effect of over 60% in size
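Inhibition is scored as reduced AlphaScreen emission. The BAZ2B/b-H3(5-23)K14Ac complex (50 nM each) in PBS pH 7.4, 0.01% Tween-20 meets compound (up to 110 uM) for 30 min at RT before bead addition.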
JMJD2A Tudor: qHTS Assay for Inhibitors of JMJD2A-Tudor Domain; AlphaScreen JMJD2A-Tudor / H3K4me3 peptide binding; Lysine-specific demethylase 4A (Homo sapiens), O75164; actives 4.4% (n = 390,000); Potency, µM (titrated, usually from 114 µM), inactives show top-dose activity change, negative = inhibition, actives largely listed as inhibitors; further: on the % scale 0 is the no-effect control and ±100 the full control effect; nearly all actives have a fitted effect of over 50% in size
HP1b chromo inh: HTS for Inhibitors of HP1-beta Chromodomain Interactions with Methylated Histone Tails; AID 540317, 2011; Chromobox protein homolog 1 (Homo sapiens), P83916; actives 0.56% (n = 390,000); Potency, µM (doses to about 114 µM), without a hit: at the highest dose activity change, negative = inhibition, actives largely listed as inhibitors; AlphaScreen HP1-beta / biotin-H3K9me3 peptide binding; further: nearly all actives have a fitted effect of over 70% in size
Target sequence (P83916 whole entry, looked up): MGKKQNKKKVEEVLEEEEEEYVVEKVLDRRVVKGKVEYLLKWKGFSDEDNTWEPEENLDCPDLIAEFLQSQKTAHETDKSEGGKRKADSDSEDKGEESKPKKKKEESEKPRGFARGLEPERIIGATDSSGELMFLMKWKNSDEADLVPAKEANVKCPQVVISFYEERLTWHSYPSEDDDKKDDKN
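AlphaScreen: HP1-beta (50 nM) preformed 30 min with biotin-H3(1-18)K9me3 peptide (50 nM) in PBS pH 7.4, 0.01% Tween-20. Compound added for 30 min at RT, then streptavidin donor/nickel chelate acceptor beads (10 ug/mL) for 30 min.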
VDR inhibitor: Inhibitors of the vitamin D receptor (VDR): qHTS | Vitamin D3 receptor (Homo sapiens), P11473 | VDR-SRC2-3 peptide fluorescence polarization, 2 h | Potency, µM, inactives show max response, negative = inhibition, hits mostly inhibitors | actives 0.93% (n = 400,000) | AID 504847, 2011; further: on the % scale 0 is the no-effect control and ±100 the full control effect
Target sequence (P11473 whole entry, looked up): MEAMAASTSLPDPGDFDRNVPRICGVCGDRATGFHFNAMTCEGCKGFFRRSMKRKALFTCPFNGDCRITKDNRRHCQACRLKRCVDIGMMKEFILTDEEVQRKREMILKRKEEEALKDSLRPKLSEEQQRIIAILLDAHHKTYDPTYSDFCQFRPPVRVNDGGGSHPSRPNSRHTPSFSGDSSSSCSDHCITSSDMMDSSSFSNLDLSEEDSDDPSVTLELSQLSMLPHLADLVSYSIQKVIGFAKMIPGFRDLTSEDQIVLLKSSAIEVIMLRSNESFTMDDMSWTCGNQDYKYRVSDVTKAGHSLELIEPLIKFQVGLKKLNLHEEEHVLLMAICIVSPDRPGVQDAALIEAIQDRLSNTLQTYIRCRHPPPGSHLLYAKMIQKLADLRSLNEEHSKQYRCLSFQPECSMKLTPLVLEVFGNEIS
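Fluorescence polarization assay of small-molecule disruption of VDR binding to coregulator peptide SRC2-3. Compounds and controls pin-transferred, then read after 2 h incubation at ambient room temperature.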
L3MBTL1 block: qHTS Assay for the Inhibitors of L3MBTL1. Lethal(3)malignant brain tumor-like protein 1 (Homo sapiens), Q9Y468. AlphaScreen L3MBTL1–H3K9me1 peptide binding. Potency, µM (highest dose often 57.1 µM), inactives show top-dose activity, negative = inhibition, usual class: inhibitors. actives 0.66% (n = 230,000). AID 485360, 2010; further: on the % scale 0 is the no-effect control and ±100 the full control effect; nearly all actives have a fitted effect of over 60% in size
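Displacement of a biotinylated histone H3(1-15) peptide monomethylated at Lys9 (75 nM) from L3MBTL1 (50 nM) was measured by AlphaScreen after a 30 min room-temperature compound incubation; cefsulodin titration served as intraplate control.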
PLK1 PBD block: qHTS for Inhibitors of PLK1-PDB (polo-like kinase 1 - polo-box domain): Primary Screen. Serine/threonine-protein kinase PLK1 (Homo sapiens), P53350. Plk1 PBD binding of FITC phosphopeptide, fluorescence polarization. Potency, µM, without a hit: max response, negative = inhibition, usual class: inhibitors. actives 2.8% (n = 360,000). AID 720504, 2013; further: series mostly up to about 57 µM; on the % scale 0 is the no-effect control and ±100 the full control effect; nearly all actives have a fitted effect of over 65% in size
Numbers without * were called inactive; ? = inconclusive; . = no result given; [ ] = dose if it differs, or a comment. Rows were chosen to be rich in hits. Some 6.9% of all compounds tested hit in one or more screens of this group. The call rests on the fitted dose curve; in most records, active means well fitted curve in the direction sought with a large enough effect; inconclusive means small, poorly fitted or top-dose-only effect, or another doubt; inactive means no such curve, though single readings can be large; an effect the other way counts as inactive or inconclusive. Potency means the concentration at half of the fitted maximal effect.

SMILES	BAZ2B block	JMJD2A Tudor	HP1b chromo inh	VDR inhibitor	L3MBTL1 block	PLK1 PBD block
CC1=C(C(=O)NCc2ccc(Cl)cc2)C2(CCC(C)CC2)OC1=O (centres undefined)	3.6%	-6.7%	42.0%	0.7%	.	-4.7%
COc1ccc(NCc2nc3ccccc3n2CCOc2ccc(C)cc2)cc1	10µM*	11.2µM*	39.8µM*	-16.2%	?	-8.8%
COc1ccc(CN2C[C@@H](CO)O[C@@H](n3cnc4c(NCc5ccc(F)cc5)ncnc43)C2)cc1	.	.	.	.	.	-0.3%
Cc1nc(N2CCCCC2)c2sc(=S)n(C)c2n1	5.8%	-17.6%	52.2%	3.5%	-5.1%	-16.0%
Cc1cc(C)cc(NC2=NCC(=O)N2Cc2ccccc2)c1	-6.9%	-30.1%	22.0%	-0.4%	.	?
COc1cc(-c2nc3ccccc3s2)ccc1O	7.9%	-11.7%	16.2%	17.0%	.	-9.6%
CCN(CC)C(=O)CSc1nnc(COc2cccc(C)c2)n1C	-0.1%	.	.	.	15.2%	.
CCOc1ccc(CC(=O)Nc2nnc3n2CCS3)cc1	11.2%	56.2µM*	-1.7%[57 µM]	-2.2%	.	.
Cc1nn(CCCC(=O)Nc2cc(C(F)(F)F)ccc2Cl)c(=O)c2c1sc1ccccc12	-24.6%	-0.7%	53.4%	2.3%	.	.
CCN(CC)CCNC(=O)c1cc(Nc2ccc(OC)c(OC)c2)nc2ccccc12	39.8µM*	?	-15.3%	10.8%	.	-7.3%
CCOC(=O)N1CCN(C(=O)/C=C/c2cccc([N+](=O)[O-])c2)CC1	-11.6%	-10.5%[11.4 µM]	-8.6%	-0.3%	3.9%	29.9µM*
COc1cccc(NC(=O)Cn2c(CCC(=O)O)ccc2-c2ccc(Cl)cc2)c1	44.7µM*	-22.0%	-13.0%	-1.8%	-19.3%	-5.5%
CC1=CC(C)(C)NC(=S)N1c1cccc2cc(S(=O)(=O)O)ccc12	-38.1%	?	15.6%	-24.7%	?	26.7µM*
O=C(CN1C(=O)NC2(CCCCC2)C1=O)Nc1ccccc1N1CCCCC1	8.7%	-16.1%	38.5%	0.5%	2.4%	-8.2%
CN(C)/C=N/C(=S)Nc1ccc(Cl)c(Cl)c1	-24.5%	?	-25.7%	?	-13.9%	23.8µM*
Cc1ccc(/C=N/n2c(C)n[nH]c2=S)o1	-5.3%	5.01µM*	15.1%	-15.4%	1.6%	-3.8%
CC(=O)/C=C1/C(=O)Nc2ccccc21	0.7%	-25.8%	16.0%	44.7µM*	.	21.2µM*
CCC(C)c1ccccc1NC(=O)CN(C)CCOc1ccc(Cl)cc1 (centres undefined)	20.2%	44.1%	105.8%	0.8%	.	2.7%
COc1ccc(-c2csc(CCN3N=C(C)CC3=O)n2)cc1	39.8µM*	?	1.8%	4.4%	.	-21.5%
CC1=CC(C)(C)NC(=S)N1c1ccccc1C	?	-27.6%	-9.6%	0.3%	.	-14.0%
CCN(CC)S(=O)(=O)c1cccc(C(=O)Nc2ccccc2C(=O)Nc2ccc(OC)cc2)c1	-0.1%	-7.1%	25.9%	5.4%	.	.
COc1ccccc1N1CCN(Cc2cc(COC(C)C)c3cccnc3c2O)CC1	3.98µM*	22.4µM*	11.8%	-2.8%	.	.
Cc1ccc(SCc2[nH]nc3c2C(c2ccco2)C(C#N)=C(N)O3)cc1 (centres undefined)	?	?	-9.0%	-90.7%	.	9.47µM*
O=[N+]([O-])c1cc([N+](=O)[O-])c2nonc2c1Nc1ccc(O)cc1	?	50.1µM*	?	?	-15.2%	-15.1%
CSc1ccc(CN2CCCCCC2)cc1	-12.0%	5.01µM*	?	-10.6%	2.9%	-10.8%
SMILES	BAZ2B block	JMJD2A Tudor	HP1b chromo inh	VDR inhibitor	L3MBTL1 block	PLK1 PBD block
COc1ccc(C(=O)COC(=O)C2CC3CCCC(C2)C3=O)cc1Br (centres undefined)	-3.9%	-4.8%	37.7%	-13.4%	-3.9%	-2.2%
Cc1ccccc1Nc1c(-c2ccccn2)nc2ccccn12	10µM*	50.1µM*	-4.7%	-1.3%	.	3.6%
O=C(NCCc1cn[nH]c1)C1CCC(=O)N(CCc2cccc(F)c2)C1 (centres undefined)	-6.5%	?	11.0%	?	.	3.36µM*
CCOCCCNC(=O)C1CCN(c2cc(C)nc3c(-c4ccc(Cl)cc4)c(C)nn23)CC1	0.7%	-2.0%	21.6%	-3.9%	.	.
Cc1cc(C)nc(SC2=CS(=O)(=O)c3ccccc32)n1	14.7%	-15.2%	62.1%	-1.1%	-4.2%	-19.1%
CCOc1ccc2nc(SCC)[nH]c2c1	89.1µM*	-17.6%[57.1 µM]	71.9%	-2.8%	1.5%	-15.0%
COc1ccc(-n2c(=O)c(CCc3ccccc3)nc3cncnc32)cc1	.	.	.	-13.6%	.	.
CCOC(=O)c1cc(NC(=O)c2ccccc2)c(=O)n2c1oc1ccccc12	8.4%	-12.9%	25.7%	-8.0%	.	-9.1%
O=[N+]([O-])c1ccc(-c2nc(-c3cccs3)c(-c3cccs3)[nH]2)cc1	-3.6%	20µM*	?	-10.8%	?	16.4%
O=S(=O)(N/N=C/c1ccc(F)cc1)c1ccccc1	7.9%	-5.5%	31.2%	8.8%	2.4%	-13.8%
Cc1cccc(N2CCN(C(=O)Cn3nc(C)c4sc5ccccc5c4c3=O)CC2C)c1 (centres undefined)	-20.2%	-24.2%	60.1%	-0.5%	.	.
c1ccc(CCSc2nccn2-c2ccccc2)cc1	39.8µM*	?	?	-7.3%	?	-8.1%
COC(=O)c1ccc(CCc2cc(O)ccc2O)cc1	.	6.31µM*	?	?	.	?
COc1cccc(-c2nc3ccccc3s2)c1O	-16.3%	-1.4%	48.2%	1.1%	-0.7%	-7.6%
CN(C)/N=C/c1ccc(Sc2ccccc2[N+](=O)[O-])o1	20µM*	39.8µM*	35.5µM*	-18.3%	?	5.97µM*
Cc1ccccc1NC(=S)Nc1cccc2cnccc12	-13.2%	-22.3%	-17.7%	-2.2%	-18.8%	?
C/C(=C\C(=O)c1ccc(C)o1)Nc1ccc(C(=O)O)cc1C	?	28.2µM*	-9.4%	-1.3%	-11.5%	2.0%
Cc1cc(N)n(-c2ccc(C)c(C)c2)n1	-28.7%	-21.0%	17.9%	-1.8%	.	-12.1%

Source: PubChem (National Center for Advancing Translational Sciences (NCATS))
